# Like-named read-outs stand apart in the source and are kept apart here.
# Tests used:
# Parameters in all cases: species or system human, MV4-11 + K-562 + COLO205 + SK-N-BE2 + OVCAR-8
# ACVR1B = details: read-out: apparent Kd; compound concentrations:100 nM and 1000 nM (sheet 'Samples'); n = 1
# PRKD2 = details: read-out: apparent Kd, n = 1
# PRKD3 = details: read-out: apparent Kd, n = 1
# TGFBR1 = details: read-out: apparent Kd; compound concentrations:100 nM and 1000 nM (sheet 'Samples'); n = 1
# ACVR1 = details: read-out: apparent Kd, compound concentrations: 100 nM and 1000 nM (sheet 'Samples'), n = 1
# BCR = details: read-out: apparent Kd, compound concentrations: 100 nM and 1000 nM (sheet 'Samples'), n = 1
# CDKL5 = details: read-out: apparent Kd; compound concentrations: 100 nM and 1000 nM (sheet 'Samples'), CATDS: 0.10101184649506401; n = 1
# CSNK2A1;CSNK2A3 = details: read-out: apparent Kd; compound concentrations: 100 nM and 1000 nM (sheet 'Samples'), CATDS: 0.137145274912611; n = 1
# CSNK2A2 = details: read-out: apparent Kd; compound concentrations: 100 nM and 1000 nM (sheet 'Samples'), CATDS: 0.22568308322630501; n = 1
# GSK3A = details: read-out: apparent Kd; compound concentrations: 100 nM and 1000 nM (sheet 'Samples'), CATDS: 0.157775642803201; n = 1
# GSK3B = details: read-out: apparent Kd; compound concentrations: 100 nM and 1000 nM (sheet 'Samples'), CATDS: 0.15091586406642499; n = 1
# DAPK3 = details: read-out: apparent Kd; compound concentrations:100 nM and 1000 nM (sheet 'Samples'); n = 1
# PIK3CG = details: read-out: apparent Kd; compound concentrations:100 nM and 1000 nM (sheet 'Samples'); n = 1
# PKN3 = details: read-out: apparent Kd; compound concentrations:100 nM and 1000 nM (sheet 'Samples'); n = 1
# TGFBR2 = details: read-out: apparent Kd, n = 1
# ADCK1 = details: read-out: apparent Kd; compound concentrations: 100 nM and 1000 nM (sheet 'Samples'), CATDS: 4.4524563972159897E-2; n = 1
# ADK = details: read-out: apparent Kd; compound concentrations: 100 nM and 1000 nM (sheet 'Samples'), CATDS: 4.5787667935106503E-2; n = 1
# CDK4 = details: read-out: apparent Kd; compound concentrations: 100 nM and 1000 nM (sheet 'Samples'), CATDS: 4.6312693671670499E-2; n = 1
# CSNK1D = details: read-out: apparent Kd; compound concentrations: 100 nM and 1000 nM (sheet 'Samples'), CATDS: 7.6669822847603902E-2; n = 1
# CSNK1E = details: read-out: apparent Kd; compound concentrations: 100 nM and 1000 nM (sheet 'Samples'), CATDS: 6.5483605156218705E-2; n = 1
# MAP4K5 = details: read-out: apparent Kd; compound concentrations: 100 nM and 1000 nM (sheet 'Samples'), CATDS: 6.0957264613737197E-2; n = 1
# PRKACA = details: read-out: apparent Kd; compound concentrations: 100 nM and 1000 nM (sheet 'Samples'), CATDS: 6.9210809350161107E-2; n = 1
# PRKACB = details: read-out: apparent Kd; compound concentrations: 100 nM and 1000 nM (sheet 'Samples'), CATDS: 6.0886440238293899E-2; n = 1
# PRKCD = details: read-out: apparent Kd; compound concentrations: 100 nM and 1000 nM (sheet 'Samples'), CATDS: 6.5587395591723996E-2; n = 1
# PRKCQ = details: read-out: apparent Kd; compound concentrations: 100 nM and 1000 nM (sheet 'Samples'), CATDS: 0.20872331441348899; n = 1
# RPS6KB1 = details: read-out: apparent Kd; compound concentrations: 100 nM and 1000 nM (sheet 'Samples'), CATDS: 6.31408503509263E-2; n = 1
# TNIK = details: read-out: apparent Kd; compound concentrations: 100 nM and 1000 nM (sheet 'Samples'), CATDS: 0.113919393065207; n = 1
# ACVR2B = details: read-out: apparent Kd, compound concentrations: 100 nM and 1000 nM (sheet 'Samples'), n = 1
# FLT3 = details: read-out: apparent Kd; compound concentrations: 100 nM and 1000 nM (sheet 'Samples'), CATDS: 5.3612696826146597E-2; n = 1
# FLT4 = details: read-out: apparent Kd; compound concentrations: 100 nM and 1000 nM (sheet 'Samples'), CATDS: 5.6175855360763499E-2; n = 1
# FRK = details: read-out: apparent Kd; compound concentrations: 100 nM and 1000 nM (sheet 'Samples'), CATDS: 7.6735011828902105E-2; n = 1
# FYN = details: read-out: apparent Kd; compound concentrations: 100 nM and 1000 nM (sheet 'Samples'), CATDS: 5.82468241174715E-2; n = 1
# GAK = details: read-out: apparent Kd; compound concentrations: 100 nM and 1000 nM (sheet 'Samples'), CATDS: 5.5943535710341101E-2; n = 1
# IRAK3 = details: read-out: apparent Kd; compound concentrations: 100 nM and 1000 nM (sheet 'Samples'), CATDS: 6.2537206863604394E-2; n = 1
# PIP4K2C = details: read-out: apparent Kd, compound concentrations: 100 nM and 1000 nM (sheet 'Samples'), n = 1
# RET = details: read-out: apparent Kd; compound concentrations: 100 nM and 1000 nM (sheet 'Samples'), CATDS: 7.3825490143618097E-2; n = 1
# RIPK2 = details: read-out: apparent Kd; compound concentrations: 100 nM and 1000 nM (sheet 'Samples'), CATDS: 0.18233295125810001; n = 1
# STK11 = details: read-out: apparent Kd; compound concentrations: 100 nM and 1000 nM (sheet 'Samples'), CATDS: 4.7078768974871503E-2; n = 1
# [1] = compound concentrations:100 nM and 1000 nM (sheet 'Samples')
smiles,measurement,setting,value
Cc1cccc(-c2nc(C)cc(Nc3ccncc3)n2)n1 [GSK257997A],potency estimated from few doses,ACVR1B,431 nM
same,potency estimated from few doses,PRKD2; [1],408 nM
same,potency estimated from few doses,PRKD3; [1],1590 nM
same,potency estimated from few doses,TGFBR1,75.9 nM
COc1cccc(-n2ncc3c(N/N=C/c4ccc(S(C)(=O)=O)cc4)ncnc32)c1 [GW811168X],potency estimated from few doses,ACVR1; CATDS: 0.17536774799610499,555 nM
same,potency estimated from few doses,BCR; CATDS: 0.114797180795753,1420 nM
same,potency estimated from few doses,CDKL5,2130 nM
same,potency estimated from few doses,CSNK2A1;CSNK2A3,907 nM
same,potency estimated from few doses,CSNK2A2,365 nM
same,potency estimated from few doses,GSK3A,677 nM
same,potency estimated from few doses,GSK3B,740 nM
Cc1csc(-c2nc(Nc3ccncc3)c3ccccc3n2)n1 [GW869640X],potency estimated from few doses,ACVR1B,17.6 nM
same,potency estimated from few doses,DAPK3,1290 nM
same,potency estimated from few doses,PIK3CG,1460 nM
same,potency estimated from few doses,PKN3,939 nM
same,potency estimated from few doses,PRKD2; [1],191 nM
same,potency estimated from few doses,PRKD3; [1],504 nM
same,potency estimated from few doses,TGFBR2; [1],750 nM
Cc1n[nH]c2ccc(-c3cc(OC[C@@H](N)Cc4c[nH]c5ccccc45)cnc3-c3ccoc3)cc12.Cc1n[nH]c2ccc(-c3cc(OC[C@@H](N)Cc4c[nH]c5ccccc45)cnc3-c3ccoc3)cc12.O=C(O)C(F)(F)F.O=C(O)C(F)(F)F.O=C(O)C(F)(F)F [GSK562689A],potency estimated from few doses,ADCK1,2150 nM
same,potency estimated from few doses,ADK,1830 nM
same,potency estimated from few doses,CDK4,1720 nM
same,potency estimated from few doses,CSNK1D,302 nM
same,potency estimated from few doses,CSNK1E,464 nM
same,potency estimated from few doses,MAP4K5,577 nM
same,potency estimated from few doses,PRKACA,396 nM
same,potency estimated from few doses,PRKACB,579 nM
same,potency estimated from few doses,PRKCD,462 nM
same,potency estimated from few doses,PRKCQ,41.7 nM
same,potency estimated from few doses,"PRKD2; compound concentrations: 100 nM and 1000 nM (sheet 'Samples'), CATDS: 0.17196563894613301",57.2 nM
same,potency estimated from few doses,"PRKD3; compound concentrations: 100 nM and 1000 nM (sheet 'Samples'), CATDS: 0.24703755989756301",32.3 nM
same,potency estimated from few doses,RPS6KB1,518 nM
same,potency estimated from few doses,TNIK,123 nM
Cc1ccc(Nc2ccnc(Nc3cccc(C(N)=O)c3)n2)cc1O.Cl [GW575808A],potency estimated from few doses,ACVR1; CATDS: 7.6276409382360397E-2,534 nM
same,potency estimated from few doses,ACVR2B; CATDS: 0.210677427457096,77 nM
same,potency estimated from few doses,BCR; CATDS: 7.0620023573944493E-2,645 nM
same,potency estimated from few doses,FLT3,1450 nM
same,potency estimated from few doses,FLT4,1240 nM
same,potency estimated from few doses,FRK,526 nM
same,potency estimated from few doses,FYN,1100 nM
same,potency estimated from few doses,GAK,1250 nM
same,potency estimated from few doses,IRAK3,894 nM
same,potency estimated from few doses,PIP4K2C; CATDS: 5.2092814624207201E-2,1610 nM
same,potency estimated from few doses,RET,578 nM
same,potency estimated from few doses,RIPK2,96.9 nM
same,potency estimated from few doses,STK11,2430 nM
same,potency estimated from few doses,"TGFBR2; compound concentrations: 100 nM and 1000 nM (sheet 'Samples'), CATDS: 0.25024360667503898",59.4 nM
Cl.NC(=O)c1cccc(Nc2nccc(Nc3cccc(F)c3)n2)c1 [GW759710A],potency estimated from few doses,ACVR2B; CATDS: 0.70743681093709798,450 nM
same,potency estimated from few doses,PIP4K2C; CATDS: 0.38663089306687698,1730 nM

# From article PMC11062922 (Nature Chemical Biology, 2023)
